Measured values taken from PubChem BioAssay AID1508600 (Functional Genomics Laboratory (NCATS/FGL), 2020).
In all, about 53,000 sequences went through this assay and about 3,700 (7%) were called active. The sample as a whole holds a higher share of actives than the screen did. A number with no mark means an inactive call.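 Rule for the calls: active = gene knockdowns whose robust z-score for IL-1 alpha signal is at least 2 or at most -2, so actives lie on both sides; inactive = the rest.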

Experiment: Components of the Cytosolic LPS Sensing Pathway: Gene Identification via Genome-wide siRNA Screen;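 note: robust z of the log signal after scaling to non-targeting control siRNA wells of the plate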
Settings: RAW264.7 macrophages, IL-1a HTRF, actives lie on both sides, screened at 100 nM (by protocol), cells primed 5 h with Pam3CSK4 first
Procedure, shortened: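 Read-out: IL-1a HTRF on supernatant, divided by plate negative-control median ×100, log-transformed and converted to robust z-score. Cells were RAW264.7 given 100 nM siRNA, Pam3CSK4-primed 5 hours, then LipidA-transfected 24 hour.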

Sequence	z-score
CCAAUCCAAACGAAGUUAATT against Rgs9	-0.977
CCCUCCUAUUAGCGCAUUUTT against Osbpl2	-0.239
CGCGGUGUUCGACAUCUUGTT against Noc4l	2.12 (active)
GGUGUGUGAAAUCACUCACTT against Oxnad1	0.303
GCAAAACUUCGGAUAGUCATT against Gak	0.382
GGUUUGGCAUCUAAAGAGCTT against Olfr1412	-2.42 (active)
GUGGGAAUUCUGAAAAAUATT against Vmn1r231	0.301
GGGCUGCUAUUUUGAUGGUTT against Chrd	0.704
GGAGUAUGGCGAAUUCUAUTT against Hsp90ab1	1.34
GCCAAUACACGUCUACUGATT against Gm1553	-0.0632
GCUGAUAAACAUCAGCUACTT against Zdhhc23	4.01 (active)
GCCAACGCAGCAAAAGCUCTT against Rsrp1	0.0495
GGUGUUCGAGAAGCUGAAGTT against Haus7	-0.371
CGGAGUCUUCUUCUCACCUTT against A630001O12Rik	-2.82 (active)
GGACGAGGACCAGCUAGAATT against Txn2	-2.07 (active)
CGUGGUAGUGAAAAUUGAGTT against Xbp1	0.282
GGGCAUAGUGACCAGGUUATT against Fgf14	2.67 (active)
GCAGCUAAAACAAGUUUGATT against Sntg2	-0.565
GCUUCAACAGUAAUAAUCGTT against Adamtsl1	2.75 (active)
GGUAUUCGAAGCAUACAAUTT against Pdha2	3.47 (active)
GGGUAUAUAAGCAGCACCATT against Rdh9	0.736
GGAGAAACUUCUUUAAAGCTT against 5830427D03Rik	0.573
GGUUUUAUUAACUCUGUGATT against Olfr1013	0.453

Sequence	z-score
GGACCGGUGUAAGCUUCGATT against Hinfp	2.05 (active)
GAUGGACAGAAAUCAGGAGTT against Arap1	0.208
GCUCAACUUACGUUCACUCTT against Vps72	-2.53 (active)
GGAAAGCUUGAAUGUUGAGTT against Mup3	1.44
GCAUUGUCGUGUCUUCUCUTT against Tti1	-2.13 (active)
GGAGAAGGUUUUGAUGUGGTT against Drg1	-1.31
GGCUUGAUCAUGACUUAAATT against Armc8	0.638
GCAGAUUUUGACUAAAGGATT against Sbds	-0.747
GGACAUUUGAUAUUGAAGATT against B3gnt2	-1.88
CCUGUAAACCAGAUAAGCCTT against Defb1	-0.0772
GGAAAUCUUUGAGUUUGAATT against Clca1	-0.0578
GGGAUAAAGAGAGACCCAATT against Flywch1	0.889
GGUGAACCUCAACAGACUCTT against Gtf3c4	-1.7
GGUAAAGCAAGAGAGUAUUTT against Hccs	-0.629
GGUGAAGAUUGACAAGAAATT against Spout1	0.254
GCAAGUAGUUAGCUCAGGGTT against Gabpb1	-0.752
CCAUCUUGACACCCAAACUTT against Olfr170	-3.09 (active)
GCUUUGGAUAGUAGACAGCTT against BC055324	0.199
CCUUGUAGCUCUUUAUAAATT against Strn	2.24 (active)
AACCAUGAUGCUUACGUUUTT against S100a10	0.285
CCCAUGUAAGGAUGUGUCGTT against Frmd5	0.761
GCAAGAUCCAGCCCUAUCATT against Usp17lc	-0.439
GGUUCUGACUUGAGAAAACTT against Clba1	1.41

Sequence	z-score
GGGUGUCUUACACCUUACATT against Sertad2	-1.48
GUGGUUGAACGGGAAUUUGTT against Gm11487	0.542
UUAAGCCGCUUUUGAAGCUTT against Olfr1200	0.812
GGACAAUUGCCUUUUGACATT against Thbs3	0.146
GGCGGAUACUUGAUCGAAATT against Exoc3	2.41 (active)
GCGCAAUGAACGGUUCUACTT against Prepl	3.96 (active)
GCGGAGUCUUUGGCUUAGATT against Lratd2	1.03
GGACUCAAGACACCAGUUGTT against Rufy3	-0.318
CCAGUUCGAUGUGGUAAUATT against St3gal5	1.11
GGUCGCUAUUAAGAUCAUUTT against Mark4	0.491
CGAGUGCUUCUCUUGACAUTT against Mrpl22	-0.43
CGGCCUUCUCUACAAAUCATT against Rbfa	0.816
CCCUGUUACGAAGUUUAACTT against Slc17a7	-1.27
GGACACAGCAAGAAGAUACTT against Wfdc12	-1.79
GGUUGUGUUUACCAUGAAGTT against Rps6ka6	0.684
CCAAUUACGAGACUCUCAUTT against Zfp786	-0.00661
GCAUCUACUCCCUAUAGACTT against Nin	0.322
GGAAUAUUAUGGGUAUCGATT against Cacna1s	0.952
GGUACUUCAUCGAUUCAGCTT against Zfp593	-0.561
GGACCAGUUAAAGUCACCATT against Atp4b	-1.81
GGUCACCACACGAUCUACATT against Slc4a4	3.14 (active)
GGAGCAUCUCAAACCUUCATT against Lancl3	-3.8 (active)
GGUGUGCCUAUGUUAUAGUTT against Slc13a5	-0.982
